Measured values: PubChem BioAssay (NCATS)
Results filed as inconclusive are left out. A number with no mark means an inactive call. Active and inactive are the calls of the source. Calls follow the shape of the dose curve; as a rule, active = well fitted inhibition curve with a large enough effect; inconclusive = small, poorly fitted or top-dose-only effect; inactive = flat fitted curve, though single readings scatter.

These compounds were tested on DIV17 (assay: qHTS profiling for inhibitors of Plasmodium falciparum proliferation (AID 504749; also: nearly all actives have a fitted effect of over 60% in size;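 as to activity, negative = inhibition: 0% = DMSO vehicle and full inhibition = artemisinin control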)). Settings: P. falciparum in erythrocytes, SYBR Green DNA, 72 h; series mostly up to 28.7 µM; activity, negative = inhibition: at the top concentration.
Outline: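 Each compound contacts P. falciparum-infected red blood cells for 72 h at 37 C; lysis buffer (Tris, EDTA, saponin, Triton X, SYBR Green I) is added and fluorescence measured next morning; values normalized to controls.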
Potency is read from the fitted curve at half-maximal effect.

| SMILES | activity, negative = inhibition | Potency |
| --- | --- | --- |
| CCCCCCCCCCCCCCCC(=O)OC[C@H](O)[C@H]1OC[C@@H](O)[C@@H]1O | -8.68% | – |
| CCCCC(=O)OCC(=O)[C@]1(O)Cc2c(O)c3c(c(O)c2[C@H](OC2CC(NC(=O)C(F)(F)F)C(O)C(C)O2)C1)C(=O)c1c(OC)cccc1C3=O (stereo partly drawn) | – | 1510 nM (active) |
| C[C@H]1OC(OC2C(O)[C@@H](O)C(OC3C(O)[C@@H](O)C(O)O[C@@H]3CO)O[C@@H]2CO)[C@H](O)C(O)C1N[C@H]1C=C(CO)[C@@H](O)[C@H](O)C1O (stereo partly drawn) | 14.1% | – |
| CCN(CC)CC(=O)Nc1c(C)cc(C)cc1C | -14.8% | – |
| CC(=O)N[C@H]1[C@H](O[C@@H]2c3ccc(c(Cl)c3)Oc3cc4cc(c3O[C@@H]3O[C@H](CO)[C@@H](O)[C@H](O)C3C)Oc3ccc(cc3Cl)C[C@H]3NC(=O)[C@@H](N)c5ccc(O)c(c5)Oc5cc(O)cc(c5)[C@H](NC3=O)C(=O)N[C@H]4C(=O)N[C@H]3C(=O)N[C@@H]2C(=O)N[C@@H](C(=O)O)c2cc(O)cc(O[C@H]4O[C@H](CO)[C@@H](O)C(O)[C@@H]4O)c2-c2cc3ccc2O)O[C@H](CO)[C@@H](O)[C@@H]1O (stereo partly drawn) | -3.97% [at 12.8 µM] | – |
| NC(=O)c1ncn(C2OC(CO)C(O)C2O)c1N (stereo not drawn) | 3.98% | – |
| C[C@H]1[C@@H](OC(=O)CCC(=O)O)OC2OC3(C)CC[C@H]4[C@H](C)CC[C@@H]1[C@@]24OO3 (stereo partly drawn) | – | 4.3 nM (active) |
| CC1(Cn2ccnn2)[C@H](C(=O)O)N2C(=O)C[C@H]2S1(=O)=O (stereo partly drawn) | 7.36% | – |
| CN(C)CC/C=C1\c2ccccc2COc2ccc(CC(=O)O)cc21 | -13.4% | – |
| OCCN1CC(O)C(O)C(O)C1CO (stereo not drawn) | -0.485% | – |
| C[n+]1c2cc(N)ccc2cc2ccc(N)cc21 | – | 269 nM (active) |
| O=C(OC[C@@H]1O[C@@](O)(COC(=O)c2cccnc2)[C@H](OC(=O)c2cccnc2)[C@H]1OC(=O)c1cccnc1)c1cccnc1 | -3.2% | – |
| O=[N+]([O-])O[C@H]1CO[C@H]2[C@@H]1OC[C@H]2O | 0.296% | – |
| COc1cccc(OC)c1C(=O)NC1C(=O)N2C1SC(C)(C)C2C(=O)O (stereo not drawn) | 6.5% | – |
| NC[C@@H]1O[C@H](OC2[C@@H](CO)O[C@@H](OC3[C@H](O)[C@H](N)C[C@H](N)[C@H]3OC3O[C@H](CO)[C@@H](O)[C@H](O)[C@@H]3N)[C@H]2O)C(N)[C@H](O)[C@@H]1O (stereo partly drawn) | -0.477% | – |
| Cc1ccc(S(=O)(=O)NC(=O)NC(C)Cc2ccccc2)cc1 (stereo not drawn) | 1.6% | – |
| OCCOC[C@H]1O[C@H](OCCO)[C@H](OCCO)[C@@H](OCCO)[C@@H]1OCCO (tested in a mixture with another compound) | 1.67% | – |
| CC[C@@H]1/C=C(\C)C[C@H](C)C[C@H](OC)[C@H]2O[C@@](O)(C(=O)C(=O)N3CCCC[C@H]3C(=O)O[C@H](/C(C)=C/[C@@H]3CC[C@H](Cl)[C@H](OC)C3)[C@H](C)[C@@H](O)CC1=O)[C@H](C)C[C@@H]2OC | -7.18% | – |
| NC(=O)C1CC2(NC(=O)NC2=O)c2cc(F)ccc2O1 (stereo not drawn) | -13.5% | – |
| CN1[C@@H]2CC[C@@H]1CC(OC(=O)[C@H](CO)c1ccccc1)C2 (stereo partly drawn) | -0.28% | – |
| CC[C@@]1(O)C[C@H](O[C@H]2C[C@@H](N(C)C)[C@@H](O[C@H]3C[C@@H](O)[C@@H](O[C@H]4CCC(=O)[C@@H](C)O4)[C@@H](C)O3)[C@@H](C)O2)c2c(cc3c(c2O)C(=O)c2c(O)cccc2C3=O)[C@H]1C(=O)OC | – | 478 nM (active) |
| CCCCCCCCCCCC(=O)OCC(O)C1OCC(O)C1O (stereo not drawn) | -16.2% | – |
| C/C1=C2/[N-]C(C(CC(N)=O)[C@@]2(C)CCC(=O)NCC(C)OP(=O)([O-])O[C@H]2[C@@H](O)[C@@H](n3cnc4cc(C)c(C)cc43)O[C@@H]2CO)[C@]2(C)N=C(/C(C)=C3N=C(/C=C4N=C1C(CCC(N)=O)C\4(C)C)[C@@H](CCC(N)=O)[C@]\3(C)CC(N)=O)[C@@H](CCC(N)=O)[C@]2(C)CC(N)=O.CC(=O)O.[Co] (stereo partly drawn) | -19.8% | – |
| CC1(C)OC[C@@H]2O[C@@]3(C(=O)O)OC(C)(C)O[C@@H]3[C@@H]2O1 | -12.1% | – |
| CCC(C(=O)O)C1OC(C(C)C(O)C(C)C(=O)C(CC)C2OC3(C=CC(O)C4(CCC(C)(C5CCC(O)(CC)C(C)O5)O4)O3)C(C)CC2C)C(C)CC1C (stereo not drawn) | – | 75.7 nM (active) |
| O=C1C(I)=CC(=C(c2cc(I)c(O)c(I)c2)c2ccccc2C(=O)O)C=C1I | -8.48% | – |
| NC(=O)NC(CCC(=O)O)C(=O)O (stereo not drawn) | -4.09% | – |
| COC1CC2CCC(C)[C@](O)(O2)C(=O)C(=O)N2CCCCC2C(=O)OC(C(C)CC2CCC(O)C(OC)C2)CC(=O)C(C)/C=C(/C)C(O)C(OC)C(=O)C(C)CC(C)C=CC=C/C=C\1C (stereo partly drawn) | – | 1690 nM (active) |
